Hits are enriched below; roughly 21% of the tested compounds scored in any of these assays.
Pf growth 48h = inhibits P. falciparum growth in the first generation, 48 h. P. falciparum luciferase growth in erythrocytes, 48 h. 310,000 tested, 5.9% active. Potency, µM (series often up to 28.7 µM), inactives show at the highest dose activity change, negative = inhibition, hits mostly inhibitors; active = well fitted inhibition curve with a large enough effect; inconclusive = small, poorly fitted or top-dose-only effect, or another doubt; inactive = no such curve, though single readings can be large or run the other way; also: potency is read from the fitted curve at half-maximal effect; % is scaled to controls: 0 for no effect and ±100 for the full control effect
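Cell-based growth assay: transgenic P. falciparum expressing firefly luciferase, cultured in red cells within RPMI 1640 containing 0.5% w/v Albumax, 24 mM bicarbonate and gentamycin. A drop in luciferase activity indicates inhibition.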
SARS PLP yeast = inhibitors of SARS-CoV papain-like protease in yeast; Potency, µM (series often up to 32.9 µM), for the others: top-dose activity, positive = growth rescue, hits mostly activators; S. cerevisiae expressing SARS-CoV PLpro, growth rescue; AID 485353; 330,000 tested, 0.19% active; also: potency is read from the fitted curve at half-maximal effect; 0% is about no effect; nearly all actives have a fitted effect of over 55% in size
Shiga inhibitor = inhibitors of Shiga toxin in Vero cells; Vero cells, Shiga toxin protein synthesis inhibition reporter; inhibition, % at 38.7 µM; 290,000 tested, 9.2% active; in the data active = inhibition mostly above about 28%, no sharp cut-off; inactive = mostly below about 43%; also: 0% is about no effect
NS1 inh = blocks influenza NS1 protein function; Potency, µM (titrated, usually from 46.1 µM), inactives show at the highest dose activity, positive = more growth; 270,000 tested, 0.4% active; AID 2326; also: potency is read from the fitted curve at half-maximal effect; actives are rising curves; nearly all actives have a fitted effect of over 50% in size
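A cell-based growth assay was used: compounds that relieve NS1-induced slow growth of budding yeast raise OD600. Assay medium was yeast nitrogen base with ammonium sulphate and -URA supplement, pH 6.0, with 2% galactose.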
Pf growth 96h = inhibits malaria parasite growth, 96 h. 320,000 tested, 6.9% active. P. falciparum luciferase reporter growth, 96 h. Potency, µM (series often up to 28.7 µM), without a hit: top-dose activity change, negative = inhibition, usual class: inhibitors; active = well fitted inhibition curve with a large enough effect; inconclusive = small, poorly fitted or top-dose-only effect, or another doubt; inactive = no such curve, though single readings can be large or run the other way; also: potency is read from the fitted curve at half-maximal effect; % is scaled to controls: 0 for no effect and ±100 for the full control effect
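Two parasite generations (96 h, 37 C, 5% CO2) of compound exposure in infected erythrocytes (0.05% parasitemia, 2% hematocrit). Luciferase-reporter P. falciparum; decreased luminescence indicates inhibited growth, aimed at apicoplast-acting delayed death.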
CHX counter = counter-screen hit for Shiga toxin inhibitors, cycloheximide; cell reporter, cycloheximide protein synthesis inhibition counterscreen; max response, %; 300,000 tested, 12% active; AID 2314; in the data active = max response mostly above about 13%, no sharp cut-off; inactive = mostly below about 14%; also: read at 38.3 µM for the half of the compounds with a filed dose; 0% is about no effect
An asterisk follows results filed as active; u = inconclusive; x = no result given; [ ] = dose if it differs, or a comment. Unless noted, calls follow the shape of the full dose curve.

SMILES	Pf growth 48h	SARS PLP yeast	Shiga inhibitor	NS1 inh	Pf growth 96h	CHX counter
CC(c1nccs1)N(C)c1nc2nonc2nc1NC1CC1 (stereo not given)	8.2%	-0.7%	-8.9	0.7%	0.0%	0.4
CN(C(=O)CSc1nnc(Nc2ccccc2F)s1)C1CCS(=O)(=O)C1 (stereo not given)	x	0.5%	x	x	x	x
N/C(Cc1nc(-c2ccc(Br)cc2)cs1)=N\O	91.4%	-0.7%	77.7*	x	u	26.3*
CO/N=C/C(NC(=O)c1ccc(C(F)(F)F)cc1)C(=O)OC (stereo not given)	401.1%	-4.9%	47.7	x	u	23.2*
Cc1ccc(NC(=O)CCCc2ccccc2)c([N+](=O)[O-])c1	89.3%	-1.5%	35.1*	-19.0%	1.6%	32.0*
COc1ccc2c(c1OC)C(=O)N1N=C(c3ccc(Br)cc3)CC21 (stereo not given)	u	-59.9%	19.8	-7.9%	-98.5%	12.2
CCOC(=O)CN1C(=O)CC(c2ccccc2)C1=O (stereo not given)	1.8%	-1.1%	-14.8	-3.2%	u	-1.4
COc1ccccc1N1CCN(c2nccc(C)n2)CC1	25.2%	1.6%	-6.6	-6.0%	1.7%	-2.5
O=[N+]([O-])c1ccc2c(c1)C=C1CCCCC1(N1CCCC1)O2 (stereo not given)	-0.9%	1.9%	-6.7	2.4%	u	-2.8
COc1ccccc1NS(=O)(=O)c1ccc(C)c(C(=O)N2CCCC2)c1	-25.8%	-0.2%	x	x	19.6%	x
O=C(NCc1ccccc1)/C(=N\O)c1ccccc1	86.1%	-0.1%	54.0*	-0.1%	8.5%	21.3*
COc1cccc(-n2c(SCC(=O)NC3CCCC3)nnc2-c2ccco2)c1	2.08µM*	-0.9%	25.2	-20.1%	-1.5%	1.6
N#Cc1ccc(C(=O)Nc2cccc(S(=O)(=O)NC3=NCCC3)c2)cc1	x	6.0%	x	x	x	x
CCN(CC)S(=O)(=O)c1cccc(NC(=O)c2ccc(Sc3nncn3C)c([N+](=O)[O-])c2)c1	u	0.8%	19.8	x	u	-1.0
O=C(N/N=C/c1c[nH]c2ccccc12)c1ccn(Cc2ccc(Cl)cc2)n1	-12.7%	0.6%	-2.4	-4.7%	u	-2.4
COCC(=O)n1nc(-c2ccc(Cl)cc2)nc1NCc1ccc(F)cc1	x	-1.3%	48.2*	-4.1%	2.94µM*	38.4*
COc1ccc(/C=C/C(=O)Nc2ccccc2C(=O)O)cc1OC	102.7%	-1.7%	49.6	u	u	23.2
Cn1c(-c2cc3ccccc3oc2=O)nc2ccccc21	96.8%	-0.2%	103.6*	-2.0%	150.4%	40.4*
Cc1nc(CNC(=O)CC2C(=O)NCCN2Cc2ccc(F)cc2)cs1 (stereo not given)	20.7%	-1.3%	11.1	9.4%	-25.9%	0.8
Cn1c(CN2CCCC2)nc2cc(NC(=O)c3ccco3)ccc21	73.0%	-0.9%	56.8	2.6%	x	33.5*
Cc1cc(Cl)ccc1OCC(=O)NCCOC(=O)Nc1sc(=S)n(C)c1C	7.1%	2.4%	-10.3	1.7%	4.65µM*	-1.3
N/C(=N\OC(=O)c1cc(Br)ccc1Cl)c1ccccn1	158.5%[5.75 µM]	2.3%	77.1*	x	32.6%	52.4*
CCCCN1C(=O)/C(=C2\SC(N3CCOCC3)=NC2=O)c2ccccc21	12.1%	0.4%	98.6*	20.2%	66.8%	28.5*
COc1cccc(NC(=O)Cn2c(=O)n(C)c(=O)c3sc4c(c32)COC(C)(C)C4)c1	4.15µM*	-2.8%	-3.0	0.8%	2.62µM*	7.6
CCOC(=O)C(C)Sc1ncc(-c2ccc(Cl)cc2)cn1 (stereo not given)	1.0%	-10.9%	-10.6	-18.4%	u	12.6*
O=C(CSc1nnc(COc2ccccc2Cl)o1)NC(=O)NC1CCCC1	30.1%	-5.9%	-2.9	-44.2%	11.7µM*	9.1
NC(=O)[C@@H]1CC2(CC(c3cccc(NC(=O)COc4ccc(Cl)cc4)c3)=NO2)CN1C(=O)COc1ccc(Cl)cc1 (stereo not given in full)	u	-0.8%	-3.2	-12.7%	u	-2.1
COCCCNC(=O)c1ccc(CS(=O)(=O)c2ccc(Br)cc2)o1	x	-1.3%	-8.7	-2.4%	19.0%	0.3
CCOC(=O)C1=C(COC(=O)c2nc(Cl)ccc2Cl)NC(=O)NC1C (stereo not given)	26.4%	-0.7%	x	x	-1.0%	x
Cc1ccc(C)c(N2N=C(C(=O)Nc3ccccc3N3CCCC3)CCC2=O)c1	u	-0.9%	13.5	-2.0%	u	6.1

Compound activity: PubChem BioAssay, National Center for Advancing Translational Sciences (NCATS)
